Assay results from PMC5540273 (PLoS ONE, 2017).

tested on: RIPK4; settings: concentration: 1 μM, replicates: in singlicate; n = 1
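Also: KINOMEscan kinase panel screen.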

Row | SMILES | %Inh
1 | COc1ccc(-c2coc3ccc(-c4nnc(SCc5ccc(OC)c(C(F)(F)F)c5)o4)cc23)cc1 | 12%
2 | COc1cccc(-c2ccc3c(NC(=O)C4CC4)n[nH]c3n2)c1 [SB-710903] | 27%
3 | Oc1cc(Nc2ccnc3cc(I)ccc23)ccc1F [GW552771] | 0%
4 | COc1cc2c(cc1OCCN1CCNCC1)ncc1c3ccc(C#N)cc3[nH]c21 | 41%
5 | CCS(=O)(=O)c1ccc(OC)c(Nc2nccc(-c3c(-c4cccc(NC(=O)c5c(F)cccc5F)c4)nn4ncccc34)n2)c1 [GSK326180] | 27%
6 | Cc1cccc(Nc2nc(N[C@H]3CCNC3)ncc2C(N)=O)c1.Cl [GSK2197149] | 90.7%

tested on: RIPK5; settings: concentration: 1 μM, replicates: in singlicate; n = 1

Row | SMILES | %Inh
7 | COc1cc(Nc2nccc(N3CCC(NC(=O)Nc4cccc(C(C)=O)c4)C3)n2)cc(OC)c1OC (centres unmarked) [GSK1379753] | 0%
8 | CCn1c(-c2nonc2N)nc2c(C#CC(C)(C)O)ncc(OCCCCN)c21.O=C(O)C(F)(F)F.O=C(O)C(F)(F)F [GSK507274] | 4%
9 | COc1cc(Nc2nccc(-c3c(-c4cccc(NC(=O)c5c(F)cccc5F)c4)nn4ncccc34)n2)cc(OC)c1OC [GSK327238] | 0%
10 | O=C(Nc1n[nH]c2nc(-c3ccc(O)cc3)ccc12)C1CC1 [SB-710363] | 0%
11 | O=c1[nH]cc(-c2ccc(N3CCOCC3)cc2)c2sc(-c3cn[nH]c3)cc12 [GSK2276055] | 10%
12 | O=C(Nc1cccc(-c2nn3ccccc3c2-c2ccnc(Nc3cccc(F)c3)n2)c1)c1c(F)ccc(F)c1Cl [GSK357952] | 0%
13 | CC(C)c1nc(-c2cccc(NS(=O)(=O)c3c(F)cccc3F)c2F)c(-c2ccnc(Nc3ccc(N4CCOCC4)nc3)n2)s1 [GSK2008607] | 92.6%
14 | CC(=O)N1CCN(c2ccc(Nc3nccc(-c4sc(C(C)C)nc4-c4cccc(NS(=O)(=O)c5cccc(Cl)c5)c4)n3)cn2)CC1 [GSK1660437] | 37%
15 | O=C(Nc1cccc(-c2nn3ncccc3c2-c2ccnc(Nc3ccccc3)n2)c1)c1c(F)cccc1F [GSK198271] | 6%
16 | Cl.c1ccc(-c2ccc3c(Nc4ccc5[nH]ncc5c4)ccnc3c2)nc1 [GW440137] | 4%
17 | Cn1cc(-c2[nH]c3cc(NC(=O)[C@H](N)C4CCCCC4)cc4c3c2C=NNC4=O)cn1 | 25%
18 | CNC(=O)c1ccccc1Nc1nc(Nc2ccc(N3CCOCC3)cc2)ncc1Cl.Cl [GSK1576028] | 80%
19 | c1ccc(-c2cnc3nccnn23)cc1 [AH20685] | 0%
20 | CN(C)S(=O)(=O)c1cc(-c2ccc3nccc(-c4cccc(S(N)(=O)=O)c4)c3c2)cnc1N [GSK1669921] | 26%
21 | COc1cccc(NC(=O)NC2CCN(c3ccnc(Nc4cc(OC)c(OC)c(OC)c4)n3)C2)c1 (centres unmarked) [GSK1379763] | 0%
22 | C[C@@H](Oc1cc(-n2cnc3cc(-c4ccnc(NCCS(C)(=O)=O)c4)ccc32)sc1C(N)=O)c1ccccc1Cl [GSK907232] | 5%
23 | Fc1ccc(-c2ncn(C3CCNCC3)c2-c2ccnc(Oc3ccc(-c4ccccc4)cc3)n2)cc1 [SB-245391] | 33%
24 | COc1cccc(C(=O)Nc2cccc(Oc3ccc4nc(NC(=O)C5CC5)cn4n3)c2)c1 | 0%
25 | Nc1ncc(-c2cccnc2)c2scc(-c3ccc4c(c3)CCN4C(=O)Cc3ccccc3)c12 [GSK683281] | 20%
26 | Cc1occc1-c1ncc(OC[C@@H](N)Cc2c[nH]c3ccccc23)cc1-c1ccc2[nH]nc(C)c2c1.O=C(O)C(F)(F)F [GSK682037] | 0%
27 | Nc1n[nH]c2cnc(-c3ccccc3)cc12 [SB-642124] | 0%
28 | Cc1ccc(S(=O)(=O)Nc2ccc(Nc3nccc(Nc4cccc5[nH]ncc45)n3)cc2)cc1 [GSK581271] | 0%
29 | c1ccc(-c2n[nH]cc2Nc2ccnc3ccccc23)nc1 [GW694077] | 85%
30 | COc1ccc(Nc2nccc(NCCNC(=O)c3cc4ccccc4s3)n2)cc1 [GSK1379896] | 7%
31 | Cc1ccc(F)c(C(=O)Nc2cccc(-c3nn4ccccc4c3-c3ccnc(Nc4cccc(F)c4)n3)c2)c1F [GSK361061] | 0%
32 | CC(C)(C)c1ccc2nccc(Nc3cccc(O)c3)c2c1 [GW856795] | 0%
